Screening data from PubChem BioAssay.
Compounds with a hit are over-represented: about 3.5% of the library has one in this group of screens.
GPR151 activ: human GPR151 activation; Q8TDV0; PathHunter beta-arrestin GPR151 cells, luminescence; activation, % at 11.2 µM; 650,000 tested, 1% active; AID 1508602; in the data active = activation above about 4.9%;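 note: 0% = median of compound wells and 100% = cells with positive control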
MITF inh: blocks human microphthalmia-associated transcription factor. O75030. AlphaScreen MITF homodimerization, bead proximity signal. inhibition, % at 2.6 µM. 650,000 tested, 0.91% active. AID 1259374; in the data active = inhibition above about 50%;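 note: 0% = vehicle wells with protein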
Target sequence (O75030 whole entry, looked up): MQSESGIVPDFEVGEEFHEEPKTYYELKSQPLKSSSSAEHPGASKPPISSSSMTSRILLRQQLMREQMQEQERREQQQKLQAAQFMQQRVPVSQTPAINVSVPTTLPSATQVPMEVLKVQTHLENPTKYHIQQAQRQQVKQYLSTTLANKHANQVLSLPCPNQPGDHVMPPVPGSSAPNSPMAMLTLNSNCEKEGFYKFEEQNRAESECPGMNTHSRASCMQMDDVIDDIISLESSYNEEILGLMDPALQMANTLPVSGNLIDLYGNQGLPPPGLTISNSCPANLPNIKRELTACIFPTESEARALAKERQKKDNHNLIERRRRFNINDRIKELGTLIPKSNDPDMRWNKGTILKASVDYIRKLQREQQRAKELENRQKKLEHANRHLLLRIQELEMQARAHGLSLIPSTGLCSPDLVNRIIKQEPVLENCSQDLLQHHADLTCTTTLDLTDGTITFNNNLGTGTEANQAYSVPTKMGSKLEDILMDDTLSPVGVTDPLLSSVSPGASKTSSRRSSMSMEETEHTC
FBW7 activator: human FBW7 E3 ligase activation, primary screen; AlphaScreen FBW7–phospho-cyclin E peptide binding, activator screen; normalized activity (activation), % at 26.1 µM; Q969H0; 650,000 tested, 0.13% active; in the data active = normalized activity above about 1.9%;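 note: purified mutant Fbw7 with reduced substrate affinity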
TEAD-YAP inh: TEAD-YAP interaction inhibition; HEK-TIYL cells, TEAD-Gal4/YAP UAS-luciferase luminescence; inhibition, % at 9.12 µM; 640,000 tested, 1.4% active; AID 1259422; in the data active = inhibition above about 32%;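 note: 0% = median of test compound wells and 100% = reference inhibitor wells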
MITF inh conf: human MITF inhibition, confirmation; shares compounds with MITF inh; 4,700 tested, 16% active; inhibition, % at 2.6 µM; AlphaScreen MITF homodimerization, biotin/His-MITF beads;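 active = inhibition above a cutoff derived from the DMSO control wells, cut at about 28% in these data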;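 note: 0% = MITF dimer wells with DMSO only; inhibitors lower the bead chemiluminescence by keeping MITF from dimerizing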
AS interf DR: counter-screen: compounds optically interfering with AlphaScreen; shares compounds with MITF inh; AlphaScreen optical interference counterscreen, cell-free; IC50, µM; 480 tested, 6% active; call rule not given here
AS interf ctr: AlphaScreen optical interference, counter-screen | shares compounds with MITF inh | LysRS AlphaScreen counterscreen, signal interference, triplicate | inhibition, % at 2.6 µM | 4,700 tested, 7.6% active | AID 1259376;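 active = inhibition above a cutoff derived from the DMSO control wells, cut at about 30% in these data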
GPR151 confirm: confirmation of human GPR151 activators; shares compounds with GPR151 activ; AID 1508609; activation, % at 11.2 µM; GPR151 PathHunter beta-arrestin cells, luminescence, 90 min; % of EA-reagent control over plate median; 6,700 tested, under 10 active;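 active = mean percent activation across replicates above the confirmation screen cutoff of 4.91%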
GPR119 counter: counter-screen for GPR151 activators: effect on human GPR119. activation, % at 11.2 µM. AID 1508611. shares compounds with GPR151 activ. 6,700 tested, 0.3% active. GPR119 PathHunter beta-arrestin cells, luminescence, 90 min; 0 = compound-well median, 100 = enzyme-acceptor control;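 active = mean percent activation in the counterscreen above 29.09%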;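 note: counterscreen on off-target GPR119 to flag nonselective hits from the GPR151 activator screen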
* = called active by the depositor; · = not tested or not shown; ! = not active in a repeat.

SMILES	GPR151 activ	MITF inh	FBW7 activator	TEAD-YAP inh	MITF inh conf	AS interf ctr	others
O=c1c2cc(Cl)cc(Cl)c2nc(CN2CCOCC2)n1-c1ccccc1F	17*	7	0	6	·	·	GPR151 confirm=0;GPR119 counter=-3
COc1cccc(CN2CCN(Cc3ccc(F)cc3)CC2)c1	-1	72*	0	-18	10	14
COc1ccccc1N1CCN(Cc2ccccc2C)CC1	-1	3	0	2	·	·
Cc1ccc(CN2CCN(Cc3ccccc3Cl)CC2)cc1	1	59*	0	-8	-3	1
O=C(COc1ccccc1)N1CCN(Cc2ccccc2F)CC1	-1	55*	0	-8	7	8
O=[N+]([O-])c1ccc(N2CCN(Cc3c(F)cccc3F)CC2)cc1	1	63*	0	-6	1	-2
CN(C)[C@@H]1C(=O)C(C(N)=O)=C(O)[C@@]2(O)C(=O)C3=C(O)c4c(O)cccc4[C@@](C)(O)[C@H]3[C@H](O)[C@@H]12	7.4*!	64*	0	-2	62*	31*!	AS interf DR=4.4*!;GPR151 confirm=0;GPR119 counter=0
Cc1ccc(N2C(=O)CC(=O)NC2=O)cc1	-1	83*	0	-1	-3	4
CCCCNC(=O)N1c2ccc(C)cc2C2CN(C)CCC21 (configuration not stated)	5.9*	-2	0	5	·	·	GPR151 confirm=-1;GPR119 counter=6
N#Cc1ccc(NC(=O)CSc2n[nH]c(-c3cccs3)n2)cc1Cl	11*	-2	0	-3	·	·	GPR151 confirm=0;GPR119 counter=13
COc1ccc(/C=C2\C(=O)C3CCN2CC3)cc1	3	3	0	6	·	·
COc1cc(C=C2C(=O)NC(=S)NC2=O)ccc1OC(=O)c1ccc(C)cc1	6.6*	13	0	1	·	·	GPR151 confirm=-1;GPR119 counter=2
COc1ccc(CN2CCN(Cc3cccc(Cl)c3)CC2)cc1Br	-1	68*	0	4	39*	2	AS interf DR=>6.1
Cc1cccc(CN2CCN(C(C)C)CC2)c1	1	34	0	7	·	·
COc1ccc(CN2CCN(Cc3cccc(C)c3)CC2)cc1	-2	31	0	4	·	·
Cc1[nH]c2ccc(Cl)cc2c1CCN	0	2	0	8	·	·
COc1cccc(CN2CCN(Cc3cccc(OC)c3)CC2)c1	0	7	0	-3	·	·
COC(=O)COc1ccc(C=C2C(=O)NC(=O)NC2=O)cc1	5.2*	-10	0	-6	·	·	GPR151 confirm=0;GPR119 counter=1
CC[n+]1c(/C=C/C=C2\N(C)c3ccccc3C2(C)C)n(-c2ccccc2)c2ccc(C)cc21	11*	-8	0	91*	·	·	GPR151 confirm=3;GPR119 counter=39*
O=C(CCCN1CCC2(CC1)C(=O)N(Cc1cccc(F)c1)CN2c1ccccc1)c1ccc(F)cc1	6.7*	16	0	·	·	·	GPR151 confirm=0;GPR119 counter=1
COc1cc(/C=C\c2ccc(OC)c(O)c2)cc(OC)c1	2	8	·	·	·	·
COc1ccc(CN2CCN(Cc3ccc(F)cc3)CC2)cc1	0	78*	0	-1	0	12
CCc1ccc(CN2CCN(Cc3ccccc3Cl)CC2)cc1	0	68*	0	-3	5	18
CCN1CCN(Cc2cc(OC)c(OC)cc2Br)CC1	0	4	0	-1	·	·
CC(=O)NC1(c2ccccc2)CC(C)N(C)CC1C (configuration not stated)	5.0*	-27	0	7	·	·	GPR151 confirm=0;GPR119 counter=7
SMILES	GPR151 activ	MITF inh	FBW7 activator	TEAD-YAP inh	MITF inh conf	AS interf ctr	others
Fc1cccc(F)c1CN1CCN(c2ccccc2)CC1	-1	56*	0	6	3	-7
CC(=O)c1ccc(N2CCN(Cc3ccccc3F)CC2)cc1	1	51*	1	-1	-4	4
CN1CCN(c2ccc([N+](=O)[O-])c(NCCO)c2)CC1	11*	-4	0	0	·	·	GPR151 confirm=0;GPR119 counter=1
O=C(CN1CCOCC1)c1cccc2ccccc12	-2	56*	0	-5	13	19
COc1ccc(CN2CCN(C(=O)COc3ccc(Cl)cc3)CC2)cc1	0	58*	0	5	14	17
Cc1[nH]c2c(Cl)cc(Cl)cc2c1CCN	-1	-6	0	2	·	·
O=C(NCCc1ccc(F)cc1)C(Cl)(Cl)Cl	0	2	0	-4	·	·
COc1cc(CN2CCN(CCO)CC2)cc(OC)c1OC	0	1	0	10	·	·
COc1ccc(CC2NCCc3cc(OC)c(OC)cc32)cc1OC (configuration not stated)	-1	84*	0	-1	101*	4	AS interf DR=3.4*
C1CCC(N2CCN(C3CC4CCC3C4)CC2)C1 (configuration not stated)	1	67*	0	-4	-2	1
CCN(CC)C(C)C(=O)c1ccccc1 (configuration not stated)	0	-6	0	-3	·	·
COc1ccc(OC)c(CN2CCN(Cc3ccccc3)CC2)c1	0	6	0	-5	·	·
O=[N+]([O-])c1cccc(CN2CCN(Cc3ccc(F)cc3)CC2)c1	0	66*	0	5	-16	-5
COc1ccccc1-n1c(/C=C/c2ccc([N+](=O)[O-])cc2)nc2ccccc2c1=O	-1	-15	0	16	·	·
CCN1CCN(Cc2cc(F)ccc2F)CC1	-1	62*	0	6	-5	-2
CCOc1cccc(C=C2C(=O)NC(=S)NC2=O)c1	1	-4	0	-3	·	·
COC(=O)C1C2c3ccccc3O[C@]1(C)N=c1s/c(=C/c3ccc(F)cc3)c(=O)n12 (some centres not stated)	2	-3	0	2	·	·
COC1=CC23CCCN2CCc2cc4c(cc2C3C1O)OCO4 (configuration not stated)	-2	18	0	-8	·	·
COc1ccc(-c2nc(CSCC(=O)N3CCC4(CC3)OCCO4)c(C)o2)cc1OC	0	0	0	-6	·	·
CN1C[C@@H]2C[C@@H](c3cccn3-c3cccnc3)N3CCC[C@@]23C1=O	1	-3	0	4	·	·
COc1ccc(C(=O)Nc2ccc(Cl)cc2C(=O)c2ccccc2Cl)cc1OC	-2	-15	0	-12	·	·
CC1(C)C(c2ccccc2)=[N+]([O-])C(c2cccnc2)N1O (configuration not stated)	6.2*	0	1	6	·	·	GPR151 confirm=0;GPR119 counter=-7
CCN1CCN(Cc2cccc([N+](=O)[O-])c2)CC1	0	-11	0	-2	·	·
Cc1nc2ccccc2c(=O)n1-c1cc(C(F)(F)F)ccc1Cl	0	0	0	12	·	·
